Screen size: about 69,000 compounds; about 8,600 (12%) showed an effect of 50% or more. This excerpt belongs to a sample that is enriched for strong results.
What follows are compounds tested on Plasmodium berghei (assay: Screen against P. berghei liver stage (PbLuc), transformed with Luciferase, at 10uM). Conditions: tested at 10 uM.
Assay type: functional, HepG2

In order of falling INHIBITION:
1. COc1cc(N2CCC3(CCN(Cc4nccs4)CC3)C2)ncn1  91.9%
2. COc1cc(N2CCC3(CCN(Cc4csc(C)n4)C3=O)C2)ncn1 (stereo not drawn)  90.1%
3. CC(=O)N1CCCN(C(=O)c2ccc(=O)n(C)c2)c2ccccc21  62.6%
4. Cc1ccc(N2CCC3(CCN(Cc4csc(C)n4)CC3)CC2)nn1  58.7%
5. Cc1ccc(N2CC3(CCN(c4nccs4)C3)C2)nn1  58.5%
6. COc1cc(N2CCC3(CC(=O)N(Cc4csc(C)n4)C3)C2)ncn1 (stereo not drawn)  58.4%
7. COc1cc(N2CCC3(CCN(Cc4csc(C)n4)C3)CC2)ncn1  55.7%
8. Cc1cnc(N2CCC3(CC(=O)N(Cc4csc(C)n4)C3)C2)nc1 (stereo not drawn)  54.7%
9. Cn1cc(C(=O)N2CCOc3ccccc32)ccc1=O  51.8%
10. COc1ccc2c(c1)C1(CCN(Cc3nccs3)CC1)N(C)CC2  51.3%
11. CN1CC2(CCN(C(=O)c3ccc(=O)n(C)c3)CC2)CC1=O  50.5%
12. Cc1ccc(N2CCC3(CCN(Cc4csc(C)n4)C3=O)C2)nn1 (stereo not drawn)  47.5%
13. CCN1CCN(C(=O)c2ccc(=O)n(C)c2)c2ccccc21  44.1%
14. CN1CCN(C(=O)c2ccc(=O)n(C)c2)Cc2ccccc21  40.3%
15. Cc1ccc(S(=O)(=O)n2ccn(C(=O)CC(C)C)c2=O)cc1  40%
16. N#Cc1ccc(N2CC3(CCN(c4nccs4)C3)C2)nc1  37.9%
17. Cc1cc(NC(=O)CN2CCc3c(nc(C(C)C)n3C)C2)n(C)n1  36%
18. Cc1nc(CN2CC3(CCN(c4cnccn4)C3)CC2=O)cs1 (stereo not drawn)  35.8%
19. Cc1cccc(C(=O)Nc2c(C(=O)N(C)C)nn(C)c2C)c1  35%
20. CCc1cnc(N2CCC3(CC(=O)N(Cc4csc(C)n4)C3)C2)nc1 (stereo not drawn)  34.4%
21. Cc1cnc(N2CCC3(CCN(Cc4csc(C)n4)C3=O)C2)nc1 (stereo not drawn)  34%
22. Cn1cc(C(=O)N2CCSc3ccccc32)ccc1=O  33.8%
23. Cc1ccc(N2CCC3(CCN(Cc4nccs4)CC3)CC2)nn1  26.5%
24. CSc1ccc(C(=O)N2CC(=O)N(Cc3cccs3)CC(O)C2)cc1 (stereo not drawn)  19.2%
25. Cc1nc(CN2CC3(CCN(c4ncccn4)C3)CC2=O)cs1 (stereo not drawn)  18.2%
26. Cc1nc(CN2CCN(c3cc(CCN)ncn3)CC2)cs1  17.2%
27. Cn1cc(C(=O)N2CCOc3cc(F)ccc32)ccc1=O  16.1%
28. COc1coc(C(=O)Nc2ccncc2)cc1=O  14.3%
29. Cc1ccc(O)c(CNc2cccc(CN3CCN(C)CC3)c2)n1  13.9%
30. Cc1cnn(CC2CN(C=C3NN=C(c4occc4C)O3)CCO2)c1 (stereo not drawn)  13.3%
31. COc1ccc(C(=O)N2CCCC2c2noc(C(C)C)n2)nn1 (stereo not drawn)  12.255%
32. COc1cc(N2CC3(CCN(c4ncccn4)C3)C2)ncn1  12.1%
33. Cc1cnc(N2CCC3(CCC(C(=O)NC(C)C)C3)CC2)nc1 (stereo not drawn)  11.3%
34. Cc1ccc(N2CCC3(CC2)COCCN(c2nccs2)C3)nn1  6.72%
35. COCC1c2nnn(CC3CC3)c2CCN1Cc1ccncc1 (stereo not drawn)  4.68%
36. CN(C)CCNC(=O)[C@H]1C[C@H]2CN(C(=O)NCc3ccccc3)C[C@@H]1O2  -0.27%
37. CC1CCN(C)c2ccccc2N1C(=O)c1ccc(=O)n(C)c1 (stereo not drawn)  -3.12%
38. Cc1cc(C)c(CNC(=O)N(C)Cc2cccc(C#N)c2)c(=O)[nH]1  -3.7%
39. CN1CC2(CCN(C(=O)c3ccc4nonc4c3)CC2)CC1=O  -6.01%
40. O=C(c1ccc[nH]1)N1CCc2nnc(Cn3cccc3)n2CC1  -6.25%
41. Cc1cccc(CN2C(=O)CCC23CCN(C(=O)c2ccco2)CC3)c1  -7.28%
42. c1csc(CN2CCC3(CC2)CCN(CC2CCOCC2)C3)n1  -8.85%
43. COc1ccc2c(c1)C1(CCN(Cc3ccncc3)CC1)N(C)CC2  -9.67%
44. CC1CN(C(=O)c2ccc(=O)n(C)c2)c2ccccc2NC1=O (stereo not drawn)  -12.2%
45. CCOCC(O)CN1CCN(C(=O)C2CCC2)CC1 (stereo not drawn)  -14.6%
46. CN(Cc1cccc(F)c1)C(=O)CN1CCOC(Cn2cccn2)C1 (stereo not drawn)  -14.8%
47. O=C(NC1CC1)N1CC[C@H]2[C@H]1CCN2c1nncs1  -19.8%
48. CN(Cc1noc(C2CC2)n1)C1CCN(Cc2ccc(F)c(F)c2)C1 (stereo not drawn)  -19.945%
49. Cc1nc(CN2CC3(CCN(c4ncc(F)cn4)C3)CC2=O)cs1 (stereo not drawn)  -30%
50. Cc1cc(NC2CC3(CCN(Cc4csc(C)n4)C3)C2)ncn1 (stereo not drawn)  -31.1%
51. Cc1ccc(N2CCC3(CCN(Cc4ccccn4)CC3)CC2)nn1  -42.6%
52. COc1ccc(-c2cc(C3CC3)c(C#N)c(N)n2)cc1F  -60.9%
53. COc1ccc2c(c1)C1(CCN(Cc3ccccn3)CC1)N(C)CC2  -73.3%

Source: ChEMBL document CHEMBL4513216, “Probing the Open Global Health Chemical Diversity Library for Multistage-Active Starting Points for Next-Generation Antimalarials” (ACS Infect Dis, 2020)
